Results published in PubChem BioAssay (NCATS).
Records with an inconclusive call do not appear. Activity calls are given as the source filed them. The call rests on the fitted dose curve; in most records, active means well fitted curve in the direction sought with a large enough effect; inconclusive means small, poorly fitted or top-dose-only effect, or another doubt; inactive means no such curve, though single readings can be large; an effect the other way counts as inactive or inconclusive.

What follows are compounds tested against Cytochrome P450 2C19 (Homo sapiens) (UniProt P33261) (assay: qHTS Assay for Inhibitors and Substrates of Cytochrome P450 2C19 (AID 899; further: nearly all actives have a fitted effect of over 60% in size)). Details: recombinant CYP2C19, luciferin-H EGE luminescence; series mostly up to 57.1 µM.
Chain of Cytochrome P450 2C19 (Homo sapiens) (P33261 whole entry, looked up): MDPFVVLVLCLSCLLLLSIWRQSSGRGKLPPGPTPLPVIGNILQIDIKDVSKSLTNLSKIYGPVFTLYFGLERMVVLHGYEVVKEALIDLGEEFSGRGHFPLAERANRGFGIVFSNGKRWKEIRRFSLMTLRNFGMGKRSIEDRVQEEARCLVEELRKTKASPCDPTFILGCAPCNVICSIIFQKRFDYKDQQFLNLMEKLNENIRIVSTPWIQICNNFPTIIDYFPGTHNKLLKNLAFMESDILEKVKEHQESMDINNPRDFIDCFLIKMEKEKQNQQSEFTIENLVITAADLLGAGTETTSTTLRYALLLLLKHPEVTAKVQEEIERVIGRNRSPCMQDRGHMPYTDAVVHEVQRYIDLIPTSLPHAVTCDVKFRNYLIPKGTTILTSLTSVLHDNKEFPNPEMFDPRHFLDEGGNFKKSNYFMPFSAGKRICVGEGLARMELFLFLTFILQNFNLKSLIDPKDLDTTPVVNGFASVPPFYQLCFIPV
Summary of the method: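 Signal comes from luciferase acting on luciferin released by CYP2C19-mediated hydroxylation of Luciferin-H EGE, 10uM (KM). Assay mix: 5nM enzyme, 50mM KPO4; 60 min at 37C with NADPH regeneration. Data normalized against 57uM ketoconazole.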
Potency means the concentration at half of the fitted maximal effect.

SMILES | Potency
CC(C)C[C@@H](CC(=O)N[C@@H](CCC(=O)O)CC(=O)O)NC(=O)[C@@H]1CCCC[C@H]1NC(=O)C[C@@H](NC(=O)C[C@H](Cc1c[nH]c2ccccc12)NC(=O)[C@@H]1CNCC[C@H]1N)C(C)C | inactive
NCCC[C@@H](CC(=O)N[C@@H]1CCCC[C@H]1C(=O)N[C@H](CC(=O)N[C@@H](CCC(=O)O)CC(=O)O)Cc1ccccc1)NC(=O)C[C@H](Cc1ccccc1)NC(=O)[C@@H]1CNCC[C@H]1N | inactive
O=C1C[C@H](c2ccccc2)Oc2cc(O)cc(O)c21 | 0.631 µM (active)
CC(C)C[C@@H](CC(=O)N[C@@H](CCC(=O)O)CC(=O)O)NC(=O)[C@@H]1CCCC[C@H]1NC(=O)C[C@H](CCCN)NC(=O)C[C@H](Cc1c[nH]c2ccccc12)NC(=O)[C@@H]1CCCC[C@H]1N | inactive
CC(C)C[C@@H](CC(=O)N[C@@H](CCCN)CC(=O)N[C@@H]1CCNC[C@H]1C(=O)N[C@H](CC(=O)N[C@@H](CCC(=O)O)CC(=O)O)CC(C)C)NC(=O)[C@@H]1CCCC[C@H]1N | 15.8 µM (active)
CC(C)C[C@@H](CC(=O)N[C@@H](CCC(=O)O)CC(=O)O)NC(=O)[C@@H]1CNCC[C@H]1NC(=O)C[C@H](CCCN)NC(=O)C[C@H](Cc1c[nH]c2ccccc12)NC(=O)[C@@H]1CCCC[C@H]1N | inactive
NCCC[C@@H](CC(=O)N[C@@H]1CCNC[C@H]1C(=O)N[C@H](CC(=O)N[C@@H](CCC(=O)O)CC(=O)O)Cc1ccccc1)NC(=O)C[C@H](Cc1ccccc1)NC(=O)[C@@H]1CCCC[C@H]1N | inactive

The compounds below were run against Tyrosyl-DNA phosphodiesterase 1 (Homo sapiens) (UniProt Q9NUW8) (assay: Confirmation Assay for Inhibitors of Tyrosyl-DNA Phosphodiesterase (TDP1) (AID 489007; further: nearly all actives have a fitted effect of over 40% in size)). Details: recombinant human TDP1 enzymatic activity, dose-response.
Chain of Tyrosyl-DNA phosphodiesterase 1 (Homo sapiens) (Q9NUW8 whole entry, looked up): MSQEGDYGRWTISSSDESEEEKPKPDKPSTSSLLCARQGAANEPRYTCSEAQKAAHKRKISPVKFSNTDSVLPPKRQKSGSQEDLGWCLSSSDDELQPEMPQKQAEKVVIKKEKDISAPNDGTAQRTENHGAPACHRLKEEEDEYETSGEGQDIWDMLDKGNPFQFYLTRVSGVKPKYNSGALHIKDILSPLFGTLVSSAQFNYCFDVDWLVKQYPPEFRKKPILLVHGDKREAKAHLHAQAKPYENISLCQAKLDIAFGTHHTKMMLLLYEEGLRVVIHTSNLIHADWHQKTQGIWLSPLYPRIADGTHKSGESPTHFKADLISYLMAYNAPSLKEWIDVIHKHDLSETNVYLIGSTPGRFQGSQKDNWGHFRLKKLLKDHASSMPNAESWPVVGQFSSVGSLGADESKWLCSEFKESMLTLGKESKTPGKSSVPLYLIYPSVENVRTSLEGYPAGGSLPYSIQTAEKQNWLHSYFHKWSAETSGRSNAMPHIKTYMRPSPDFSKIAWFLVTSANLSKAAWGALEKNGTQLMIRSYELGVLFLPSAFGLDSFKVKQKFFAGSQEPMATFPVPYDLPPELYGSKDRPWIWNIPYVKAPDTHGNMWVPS
Summary of the method: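 Compounds are preincubated 15 min at room temperature with 1 nM recombinant human Tdp1. The reaction starts on adding 15 nM FITC-phosphotyrosine DNA substrate, runs 5 min, and is detected by AlphaScreen beads after 10 min.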

SMILES | Potency
O=C(O)c1cc(-c2ccc(/C=N/N3C(=O)C4C5C=CC(C6CC56)C4C3=O)o2)ccc1Cl (stereo unspecified) | 31.6 µM (active)
CCN(CC)Cc1c(O)c(Cl)cc2c(C)cc(=O)oc12 | 14.1 µM (active)
O=C(CSc1nnc(SCc2ccccc2)s1)N/N=C/c1c[nH]c2ccccc12 | 4.47 µM (active)
Cc1ccc(NC(=O)CN2C(=O)S/C(=C\c3ccc(-c4cccc(C(=O)O)c4C)o3)C2=O)cc1 | 11.2 µM (active)
Cc1nc2ccc(C(=O)O)cc2c2c1CC(C)S2 (stereo unspecified) | 31.6 µM (active)
COc1ccc(N2Cc3cccc(C(=O)N4CCN(C(=O)c5ccco5)CC4)c3C2=O)cc1 | 7.08 µM (active)
Nc1nonc1-c1nc2ccccc2n1CC(=O)N/N=C/c1ccc(-c2cccc(C(=O)O)c2)o1 | 14.1 µM (active)
Cn1c(-n2cccc2)c(-c2c(-c3ccccc3)[nH]c3c2c(=O)[nH]c(=O)n3C)c(=O)[nH]c1=O | 100 µM (active)
COc1ccc(OCc2cc(C(=O)O)c(C)o2)cc1 | 10 µM (active)
